Bioassay records: PubChem BioAssay, National Center for Advancing Translational Sciences (NCATS)
Hits are enriched below; roughly 2.4% of the tested compounds scored in any of these assays.
Abeta yeast res: compounds reversing amyloid beta toxicity in yeast | yeast expressing A-beta42, growth rescue, OD600, 48 h; response scale: 0% DMSO, 100% iron-clioquinol control | Potency, µM (doses to about 46.1 µM), actives largely listed as activators | 410,000 compounds, 0.063% hits; further: nearly all actives have a fitted effect of over 55% in size
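Growth rescue measured by 600 nm absorbance after 48 h yeast culture at 30 C with compound. Values normalized between DMSO and an equimolar ferric chloride plus clioquinol control.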
TDP43 rescue: inhibitors of TDP-43 toxicity in yeast; 410,000 compounds, 1.8% hits; Potency, µM (top dose mostly 46.1 µM), for the others: at the top dose growth rescue (activation), most hits filed as activators; TDP-43 expressing yeast growth rescue, BacTiter-Glo, 24 h; AID 652104; further: % of control where 0% means no effect; nearly all actives have a fitted effect of over 50% in size
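Yeast expressing TDP-43 (pregrown in raffinose, seeded at OD600=0.02 in galactose medium) exposed to compounds 24 hr at 30 deg C. Growth read by BacTiter-Glo luminescence; rescue of toxicity appears as increased signal.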
aSyn yeast inh: rescues yeast growth from alpha-synuclein toxicity | 370,000 compounds, 0.14% hits | Potency, µM (series often up to 46.1 µM), for the others: at the top dose growth rescue (activation), most hits filed as activators | Yeast expressing alpha-synuclein, growth rescue, BacTiter-Glo, 24 h | AID 652106; further: % of control where 0% means no effect; nearly all actives have a fitted effect of over 65% in size
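Screening used galactose-induced yeast with toxic alpha-synuclein levels, exposed to compound for 24 hr at 30 deg C. Cell growth, read with BacTiter-Glo luminescence, gave the measured signal.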
A-T KAP1 phos: potential ataxia-telangiectasia treatments restoring KAP-1 phosphorylation. F2112 A-T fibroblasts, KAP-1 phosphorylation AlphaLISA; neocarzinostatin DNA damage 30 min before lysis. Potency, µM (top dose mostly 57.5 µM), without a hit: at the highest dose activation, usual class: activators. 320,000 compounds, 0.19% hits. AID 485349; further: % of control where 0% means no effect; nearly all actives have a fitted effect of over 45% in size
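hTERT-immortalized A-T patient fibroblasts (F2112), 500 cells/well in OPTI-MEM, 1% FBS, got compounds for 60 min, then NCS for 30 min at 37C. Lysates were then assayed for phospho-KAP-1 by AlphaLISA (anti-pKAP1 donor, anti-KAP1 acceptor beads), 6 hr at 25C.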
FUS yeast rescue: suppressors of FUS proteinopathy in yeast. S. cerevisiae FUS-expressing, growth rescue, OD600, 24 h. Potency, µM (doses to about 76.6 µM), hits mostly activators. 390,000 compounds, 0.24% hits. AID 1347120;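 further: plate controls were DMSO vehicle for no effect and reference control for full effect; nearly all actives have a fitted effect of over 55% in size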
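FUS-expressing yeast, raffinose-pregrown, induced in 2% galactose minimal medium at OD 0.005; compounds in a dilution series, 24hr at 30C. Growth restoration read as absorbance at 600 nm. CP55940 positive control, DMSO negative.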
Mito fusion yeast: mitochondrial division inhibition or fusion activation; S. cerevisiae fusion-defective mutant growth rescue, CellTiterGlo 48 h; Potency, µM (doses to about 46.1 µM), for inactives: at the top dose growth rescue (activation), hits mostly activators; 320,000 compounds, 0.23% hits; AID 485298; further: % of control where 0% means no effect; nearly all actives have a fitted effect of over 45% in size
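Luminescent cell viability in 1536-well qHTS format served as the measure of rescued growth in ts fusion-mutant S. cerevisiae cultured on non-fermentable YPEG for 48 hours at 37C.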
* = called active by the depositor; i = inactive; u = inconclusive; x = no result given; [ ] = another dose, or the depositor's remark. The call rests on the fitted dose curve; in most records, active means well fitted curve in the direction sought with a large enough effect; inconclusive means small, poorly fitted or top-dose-only effect, or another doubt; inactive means no such curve, though single readings can be large; an effect the other way counts as inactive or inconclusive. Potency means the concentration at half of the fitted maximal effect.

SMILES	Abeta yeast res	TDP43 rescue	aSyn yeast inh	A-T KAP1 phos	FUS yeast rescue	Mito fusion yeast
Cc1ccc(S(=O)(=O)NCCC(=O)OCc2ccc([N+](=O)[O-])cc2)cc1C	i	20µM*	0%	13%	i	5%
CCN(Cc1ccccc1)S(=O)(=O)c1ccc(F)c(C(=O)Nc2cc(C(F)(F)F)ccc2Cl)c1	i	-5%	x	x	i	x
CCOc1ccc(CNS(=O)(=O)c2c(C(=O)N3CCC(C)CC3)c(C)n(C)c2C)cc1OC	i	0%	x	x	i	x
CS(=O)(=O)N1CCN(Cc2cc3nc(-c4cccc5[nH]ncc45)nc(N4CCOCC4)c3s2)CC1	x	x	-1%[92.2 µM]	x	x	x
c1coc(CN2CNc3nc4ccccc4n3C2)c1	i	5%	4%	10µM*	i	-5%
O=C(Nc1ccc(Cl)cc1Cl)OC1CCC12CCC(c1ccccc1)CC2 (stereo not drawn)	x	x	x	x	i	x
CC(C)(C)c1ccccc1OCC(=O)Nc1ccccc1C(=O)NCc1cccnc1	i	-9%	1%	-2%	i	16µM*
Cc1ccc(S(=O)(=O)CCC(=O)OCc2ccc(Cl)cc2)cc1	i	25µM*	13%	2%	x	13%
COc1cccc(-c2nnc3sc(-c4ccc(Br)o4)nn23)c1	x	x	x	x	i	x
O=C(NCCc1ccccc1)c1cc(=O)c2ccccc2o1	i	-1%	-3%	-1%	i	7%
Cc1ccc(C)c(N/N=C2\CCCNC2=O)c1	i	20µM*	-17%	2%	x	1%
COc1ccc(NCC(O)COc2ccc(C(C)(C)C)cc2)cc1 (stereo not drawn)	u	16µM*	24%	-4%	i	5%
Cc1cccc(CNC(=S)OC2CCC23CCC(c2ccccc2)CC3)c1 (stereo not drawn)	x	x	x	x	i	x
COc1ccc(-c2nc(CNS(=O)(=O)c3ccc(F)cc3)cs2)cc1	i	24%	x	x	i	x
c1ccc(-c2cc3c(N4CCN(c5ccccc5)CC4)ncnc3s2)cc1	i	28µM*	9%	3%	i	-4%
Cc1ccccc1C(=O)Nc1nnc(CC(=O)N/N=C/c2ccco2)s1	i	0%	-3%	16µM*	i	-5%
Cc1ccc(/C=C/C(=O)c2c(C)nc3ccccn23)cc1	i	u	-6%	22%	i	5%
O=C(CSc1ccc(F)cc1)N1CCC(c2nc3ccccc3s2)CC1	i	22µM*	27%	13%	i	-5%
O=C(Nc1ccon1)c1cc2c(s1)CCCCCC2	i	13µM*	1%	11%	i	-5%
CC(C)[C@@H]1Cc2[nH][nH]c(=O)c2[C@H](c2ccc(F)cc2)O1	i	11µM*	-9%	x	i	x
CC(=O)NC1CCCCN(Cc2cccc(F)c2)C1=O (stereo not drawn)	x	x	x	x	i	x
O=C(/C=C/c1c(F)cccc1Cl)c1ccc(O)cc1	u	7.9µM*	u	30%	i	3%
O=C1c2ccccc2-c2cc(Br)ccc2NC1O (stereo not drawn)	i	u	22µM*	x	i	x
Cc1nnc(SCC(=O)N2CCC(c3noc4ccc(F)cc34)CC2)s1	i	2%	20%	-3%	i	4%
c1ccc(-n2nnnc2-c2cnc(-c3cccnc3)nc2-c2cccs2)cc1	i	32µM*	8%	2%	u	-1%
SMILES	Abeta yeast res	TDP43 rescue	aSyn yeast inh	A-T KAP1 phos	FUS yeast rescue	Mito fusion yeast
Cc1cccc2sc(NNC(=O)c3ccc4c(c3)OCCO4)nc12	u	35µM*	14%	6%	i	-4%
COC(=O)c1c(C)[nH]c(C)c1C(=O)c1ccccc1Cc1ccccc1	i	27%	-22%	x	i	2.9µM*
Fc1cccc(Cl)c1CNc1n[nH]c(-c2ccco2)n1	i	u	x	x	i	x
COC(=O)c1cc2occc2n1Cc1nc(-c2cccc(Br)c2)oc1C	i	8%	x	x	i	x
C[C@H](NS(=O)(=O)c1ccc([N+](=O)[O-])cc1)C(=O)NCCNC(=O)[C@@H](C)NS(=O)(=O)c1ccc([N+](=O)[O-])cc1	x	x	x	x	i	x
COc1ccc2c(c1)CO[C@H]([C@H](O)COC(C)=O)[C@H]2/C=C/c1ccccc1	x	x	x	x	i	x
CSc1ccc(C2=CC(=O)C[C@H](c3ccc(F)cc3)C2)cc1	i	22µM*	6%	0%	i	u
COC(=O)c1ccc(CN2[C@H](C(=O)OC)C[C@@]3(O)[C@H](O)[C@H](O)[C@H](O)C[C@@H]23)cc1	i	-6%	-3%	23%	i	u
Cc1cc(C)n(-c2ccc(S(=O)(=O)N3CCOCC3)cc2[N+](=O)[O-])n1	i	-6%	-1%	40µM*	i	7%
COc1cc2ccccc2cc1C(=O)NC1CCCC1	i	13µM*	1%	5%	i	x
C=CCOc1c(Cl)cc(/C=N/O)cc1OC	i	-4%	-6%	19%	i	3%
Cc1cccc(C)c1-n1c(C)cc(/C=N/NC(N)=S)c1C	u	11µM*	9%	9%	u	3%
C[N+]1=C2N[C@@H](c3ccccc3)CC(=O)N2/C(=C\c2ccccc2)[C@@H]1Cc1ccccc1	x	x	x	x	i	x
Cc1ccc(Cn2ccnc2SCC(=O)Nc2nc3ccccc3s2)cc1	i	22µM*	x	x	u	x
CN(C(=O)C1Cc2c(-c3ccc(Cl)cc3)ccnc2O1)c1ccccc1 (stereo not drawn)	i	22µM*	-2%	x	i	x
CCOc1ccc(NC(=O)c2cc(S(=O)(=O)NC3CCCCCC3)ccc2F)cc1	i	13µM*	x	x	i	x
O=C(CCCn1ncn2c(cc3occc32)c1=O)N1CCc2ccccc2C1	i	20%	0%	-1%	i	8%
O=C(c1ccc(Cl)cc1)C1CCN(c2ncnc3sccc23)CC1	x	x	x	x	i	x
Cc1ccc(NC(=O)COc2ccccc2)cc1Cl	i	u	-6%	4%	i	2%
COc1ccc(-c2cc(C(=O)Oc3cccc(C)c3C)c3ccccc3n2)cc1	i	-3%	x	x	i	x
